Screening results (PubChem BioAssay)
DYRK1A inh: blocks rat Dyrk1A kinase activity; ADP-Glo luminescence, NFATc1 peptide; inhibition, % at 12.5 µM; 310,000 compounds, 0.43% hits; AID 504441; in the data active = inhibition above about 50%;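 also: plate controls were vehicle with enzyme for no effect and no enzyme for full effect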
aDG glyco act: alpha-DG glycosylation activation; activation, % at 10 µM; 360,000 compounds, 0.22% hits; Pro5-aDG cells, alpha-DG glycosylation AlphaScreen (IIH6); 0% Pro5, 100% B10-LARGE cell signal; AID 624168;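 active = activation of at least 8% versus controls, or a plate z-score of at least 8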;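 also: Pro5 are CHO cells carrying HIG-tagged alpha-DG that lacks glycosylation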
GC-B act: GC-B (human) receptor activation. HEK293-GC-B cells, CNP EC30, cGMP TR-FRET; 0% at EC30 CNP, 100% saturating CNP. 370,000 compounds, 0.11% hits. activation, % at 10 µM. P20594;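 active = activation at 10 µM reaching about 35% in either raw or pattern-adjusted values, limit read from the data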
NPR1 activator: GC-A (human) enzyme activation; activation, % at 10 µM; 370,000 compounds, 0.14% hits; AID 1671463; HEK293 GC-A cells, cGMP TR-FRET, EC30 ANP; 0% at EC30 ANP, 100% saturating ANP; in the data active = activation above about 40%
Target sequence (P16066 whole entry, looked up): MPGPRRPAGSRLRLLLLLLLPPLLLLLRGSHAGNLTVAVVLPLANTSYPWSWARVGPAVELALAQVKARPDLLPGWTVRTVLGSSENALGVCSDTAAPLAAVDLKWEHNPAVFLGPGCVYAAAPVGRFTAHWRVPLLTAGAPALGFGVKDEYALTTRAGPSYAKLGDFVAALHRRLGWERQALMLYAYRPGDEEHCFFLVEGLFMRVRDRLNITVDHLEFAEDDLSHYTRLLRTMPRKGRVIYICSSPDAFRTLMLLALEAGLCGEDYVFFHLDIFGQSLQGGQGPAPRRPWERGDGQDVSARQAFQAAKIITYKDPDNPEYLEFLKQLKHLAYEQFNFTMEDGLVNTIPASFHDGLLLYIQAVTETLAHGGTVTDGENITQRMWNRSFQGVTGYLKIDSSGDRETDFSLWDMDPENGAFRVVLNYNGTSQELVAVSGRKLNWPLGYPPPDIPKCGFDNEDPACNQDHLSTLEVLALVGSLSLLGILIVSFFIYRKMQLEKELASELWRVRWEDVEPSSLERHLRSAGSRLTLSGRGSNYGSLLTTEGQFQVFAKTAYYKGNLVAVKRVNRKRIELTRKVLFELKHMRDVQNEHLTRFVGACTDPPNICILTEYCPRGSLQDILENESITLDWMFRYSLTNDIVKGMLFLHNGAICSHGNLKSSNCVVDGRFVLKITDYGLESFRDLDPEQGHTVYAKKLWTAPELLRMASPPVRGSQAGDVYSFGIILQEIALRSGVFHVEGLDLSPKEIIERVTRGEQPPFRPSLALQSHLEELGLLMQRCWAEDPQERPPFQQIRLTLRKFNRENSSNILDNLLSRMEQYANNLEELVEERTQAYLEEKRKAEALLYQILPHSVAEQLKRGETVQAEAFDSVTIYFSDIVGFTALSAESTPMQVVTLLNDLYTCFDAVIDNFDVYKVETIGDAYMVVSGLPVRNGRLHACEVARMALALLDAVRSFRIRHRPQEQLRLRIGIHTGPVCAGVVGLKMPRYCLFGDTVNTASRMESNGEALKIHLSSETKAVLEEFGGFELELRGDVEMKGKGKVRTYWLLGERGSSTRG
HSF1 activator: increases HSF-1 driven luciferase reporter signal | 300,000 compounds, 1.7% hits | activation, % at 9 µM | NIH3T3-HGL HSF-1 luciferase reporter, MG132, 8 h; 100% = twice DMSO control signal;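 active = mean replicate activation of at least 50% with a set share of replicates each reaching 50%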;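 also: 0% = median of the neutral control wells and 100% = twice that signal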
HSF1 inhib: HSF1 inhibition; NIH3T3-HGL HSE-luciferase, MG132-induced, luminescence 8 h; hits give low values; activity change, negative = inhibition, % at 7.5 µM (by protocol); 300,000 compounds, 0.77% hits; AID 2098;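 active = more than half of replicate wells show activity change below -50%, luminescence cut by over half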;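 also: luciferase reports HSF-1 transcriptional activity via heat shock element; 0% = median of DMSO wells and -100% = zero luminescence signal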
aDG glyco conf: alpha-DG glycosylation activation, confirmation; 600 compounds, 17% hits; activation, % at 10 µM (by protocol); shares compounds with aDG glyco act; Pro5-aDG cells, IIH6 AlphaLISA; scaled to LARGE-overexpressing B10 cells as 100%;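 active = activation of at least 7% in one or more replicates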;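 also: cells exposed to compound for two days before detection; 0% = DMSO-treated Pro5 cells and 100% = DMSO-treated B10-LARGE cells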
The depositor's hits bear a star; · = no result shown. Shown are actives, neighbours in structure and some others; about 2.5% of the full set was active somewhere.

SMILES	DYRK1A inh	aDG glyco act	GC-B act	NPR1 activator	HSF1 activator	HSF1 inhib	aDG glyco conf
CC(=O)c1c(C)[nH]c(C(=O)OCCCCN2C(=O)c3ccccc3C2=O)c1C	-5	6.9*	-4	4	10	5	2
Cc1cccc(Nc2nc(N)nc(CN3CCN(c4ccc(F)cc4)CC3)n2)c1	3	12*	3	-1	2	2	1
O=C(O)C1CCN(C(=O)CSc2nc3ccccc3s2)CC1	-1	0	4	2	1	-6	·
CC(C)C(=O)N1CCN(c2ccc(NC(=O)c3ccc([N+](=O)[O-])o3)cc2Cl)CC1	-3	0	-2	2	·	·	·
Cc1ccc(CS(=O)Cc2ccc(C(=O)NCc3cccs3)o2)cc1 (stereo unspecified)	-6	6.1*	1	-2	7	0	0
C=CCNC(=S)N/N=C/c1ccc(OCc2ccccc2Cl)cc1	-8	6.5*	2	-10	-5	8	0
CCc1ccccc1NC(=O)c1ccc([N+](=O)[O-])s1	1	13*	-4	-1	33	20	1
c1ccc2c(-c3c[nH]c4ccccc34)c3ccccc3nc2c1	2	0	-9	-14	-3	14	·
O=C(CSCc1ccccc1Cl)Nc1ccc(C(=O)O)cc1	6	0	-2	4	14	0	·
Cc1oc2cc(O)ccc2c(=O)c1-c1cnn(-c2ccccc2)c1	4	0	0	-4	-1	14	·
Nc1ncnc2c1ncn2[C@@H]1O[C@H](CNS(=O)(=O)C2CC2)[C@@H](O)[C@H]1O	-2	0	0	5	·	·	·
Cc1nc(SCC(=O)Nc2cc(C(N)=O)cc(C(N)=O)c2)c2c(C)c(C)sc2n1	·	9.0*	-1	2	3	-5	13*
CC(=O)NC1=C(NC2CCS(=O)(=O)C2)C(=O)c2ccccc2C1=O (stereo unspecified)	4	1	-1	-5	27	12	·
O=C(COc1ccc(-c2ccccc2)cc1)Nc1cccnc1	·	4.6*	2	10	·	·	-1
Cc1ccc(NC(=O)c2cncc(Br)c2)c([N+](=O)[O-])c1	-1	45*	-1	4	-22	-6	-1
CC(C)N1CCc2c(sc(NC(=O)C3CCCCC3)c2C(N)=O)C1	3	8.2*	0	1	4	0	-1
N#Cc1ccsc1NC(=O)c1cccc(-n2cnnn2)c1	-8	11*	6	-2	1	3	7.1*
COC(=O)[C@@]1(Cc2ccc(F)cc2)[C@H]2c3cc(C(=O)N4CCCC4)n(CCSCCO)c3C[C@H]2CN1C(=O)c1ccccc1	·	5.6*	2	-8	·	·	0
CC(=O)c1cccc(NC(=O)N2CCCC2C(=O)Nc2c(C)cccc2C)c1 (stereo unspecified)	16	0	1	-1	13	-7	·
O=C(C[C@@H]1C[C@H]2c3cc(NC(=O)NC4CCCCC4)ccc3O[C@H]2[C@H](CO)O1)NC1CCCCC1	·	0	5	4	·	·	·
CCN(CC(=O)Nc1ccc(NC(C)=O)cc1)C(=O)c1ccc(S(=O)(=O)N2CCCC2)cc1	-2	0	0	1	·	·	·
CN1C(=O)c2cccc(NCCCCCCN3C(=O)c4ccccc4C3=O)c2C1=O	3	4.5*	-2	2	3	7	-1
CCNC(=O)/N=C1/NC(=O)C(C(C)C)O1 (stereo unspecified)	-6	22*	0	6	2	3	-1
Cc1ccc(S(=O)(=O)NCC(=O)OCC(=O)c2ccc(S(=O)(=O)N3CCCCC3)cc2)cc1C	6	0	-2	1	·	·	·
Cc1ccc(CN2CCC(c3cc(-c4ccc(Cl)cc4)n[nH]3)CC2)cc1	10	3	-6	2	-3	-2	·
SMILES	DYRK1A inh	aDG glyco act	GC-B act	NPR1 activator	HSF1 activator	HSF1 inhib	aDG glyco conf
O=C(c1ccc2c(c1)OCO2)N(Cc1cccs1)C1(C(=O)NC2CCCCC2)CCCCC1	-4	7.4*	-15	-40	4	4	0
O=C(COC(=O)c1ccc(S(=O)(=O)N2CCOCC2)cc1)Nc1nc(-c2ccccc2)cs1	5	6.2*	2	-2	21	9	0
Cn1c(=N)n(CC(=O)c2ccc(F)cc2)c2ccccc21	·	3.8*	-2	2	13	-1	3
O=C(COC(=O)c1cccc(Br)c1)NCCNC(=O)COC(=O)c1cccc(Br)c1	2	7.4*	3	-5	12	-1	0
O=C(NC1CCOC1=O)OCc1ccccc1 (stereo unspecified)	·	0	3	0	·	·	·
CN1N=C(N)c2cn(C3OC(COP(=O)(O)O)C(O)C3O)c3ncnc1c23 (stereo unspecified)	-1	82*	0	2	·	·	23*
O=C(O)CN1C(=O)/C(=C\c2cc(Br)ccc2OCc2ccccc2Cl)SC1=S	1	0	1	-1	14	-7	·
FC(F)Oc1cccc(NC(=S)N2CCN(c3ccccn3)CC2)c1	4	0	7	-2	10	-2	·
COC(=O)c1ccc(CSc2ccc3nnc(-c4ccccn4)n3n2)o1	-1	4.7*	-8	13	-3	1	0
CCC1Nc2ncnc(N3CCc4ccccc4C3)c2N(Cc2ccc(Cl)cc2)C1=O (stereo unspecified)	·	16*	-10	-9	·	·	1
C/C(=N\Nc1nc2ccccc2s1)c1cccs1	27	-1	-16	-1	26	1	·
O=C(NCCc1ccccc1)c1ccc(-c2ccc(F)cc2)o1	43	5.1*	0	-2	15	4	-1
CCc1ccccc1OCC(=O)OCC(=O)Nc1cc(C)on1	3	0	0	-3	·	·	·
CCOc1ccc(N=Cc2ccc([N+](=O)[O-])cc2)c(O)c1	·	5.9*	1	-3	·	·	2
Cc1cc(NCc2ccccn2)n2ncc(-c3ccc(Cl)cc3)c2n1	1	3.0*	-11	-8	53*	28	4.6*
CCOC(=O)[C@@H]1CSCCS(=O)(=O)N1C(=O)[C@H](C)NC(=O)OC(C)(C)C	·	·	2	9	·	·	·
Oc1c(Cl)cc(CN2CCOCC2)c2cccnc12	·	0	1	1	·	·	·
Cc1ccc(C(=O)/C=C/N(C)C)o1	3	0	1	5	10	7	·
